# In PubChem BioAssay (NCI):
# This is part of a sample that, as a whole, favours compounds with a hit. Of some 79,000 tested, about 15% had one in any assay. Unmarked numbers belong to inactive results. Calls of active or inactive are those of the source. Rule as the data show it: active = growth inhibition above about 70%; inactive = the rest.
# Assay: NCI Yeast Anticancer Drug Screen. Data for the bub3 strain (AID 167)
# Details: S. cerevisiae bub3 mutant strain, at 50.0 µM (retest, dose inferred, filed as 5.0), stronger effect = higher value
# Procedure, shortened: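 Whole-cell yeast assay. The mutant strain was incubated with compounds, and growth inhibition was determined by comparison with vehicle-treated cells.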
row,Compound,growth inhibition
1,COC(=O)/C=C/c1cccc[n+]1[O-],0%
2,CN(C)CCCNc1c(C#N)[n+]([O-])c2cc(Cl)ccc2[n+]1[O-],94% (active)
3,Cc1c(N=Nc2ccc(Br)cc2)c(-c2ccccc2)nn1C(N)=S,95% (active)
4,COc1cc2c(c(OC)c1OC)-c1ccc(O)c(=O)cc1C(N=Cc1ccccc1)CC2 (stereo not given),-2%
5,CCC(C)SC1SCC2C(=O)N(C)C3(CC3C)C(=O)OCC(NC(=O)c3nc4ccccc4cc3O)C(=O)NC(C)C(=O)N(C)C1C(=O)N(C)C1(CC1C)C(=O)OCC(NC(=O)c1nc3ccccc3cc1O)C(=O)NC(C)C(=O)N2C (stereo not given),93% (active)
6,O=C(N/C(=C\c1ccc2c(c1)OCO2)c1nc2ccccc2s1)c1ccccc1,98% (active)
7,CCCC/C=C1/CCC(CN(C)C)C1=O (stereo not given),84% (active)
8,O=C(O)c1cc2c(cc1CC(Cc1ccc3c(c1)CCCC3)C(=O)O)CCCC2 (stereo not given),98% (active)
9,CCNC(=O)COc1ccc(Cl)cc1Cl,-3%
10,Fc1ccc(OCCC(Cn2ccnc2)c2ccc(Cl)cc2Cl)cc1 (stereo not given),94% (active)
11,Cc1ccc(NC(=O)/C(CC(=O)c2sc(Nc3ccc(Cl)c(Cl)c3)nc2C)=N\Nc2ccc([N+](=O)[O-])cc2[N+](=O)[O-])c(C)c1,99% (active)
12,Oc1ccc(C/C=C/c2ccccc2)cc1O,98% (active)
13,CC(=O)OC1=CC2=CCC3C(CCC4(C)C(C(C)=O)CCC34)C2(C)CC1 (stereo not given),-14%
14,CCCCNc1ccc(-c2c(N)nc(N)nc2CC)cc1[N+](=O)[O-],-1%
15,ClCCOCCOc1c(Cl)cc(Cl)c(Cl)c1Cl,14%
16,Cc1ccc(S(=O)(=O)C(=S)Sc2ccccc2)cc1,90% (active)
17,CCC(C)(C)c1ccc(OCCO)c([N+](=O)[O-])c1,88% (active)
18,CCCCCCC(C)S(=O)(=O)c1ccc(C)cc1 (stereo not given),50%
19,O=C1N(Cc2ccccc2)CC1(c1ccccc1)C1CCCCC1O (stereo not given),93% (active)
20,COc1cc2c(oc(=O)c3cc(C)cc(OC)c32)c2c(C3OC(C)C(O)C(C)(O)C3O)ccc(O)c12 (stereo not given),97% (active)

row,Compound,growth inhibition
1,CCc1cc(C)cc(NC(=O)OC2CCCCC2C)c1 (stereo not given),85% (active)
2,Cc1cc(Nc2ccc(N=Nc3ccc(O)c4ncccc34)cc2)nc(C)n1,4%
3,Oc1ccc(C2SC(c3ccc(O)cc3)SC(c3ccc(O)cc3)S2)cc1 (stereo not given),99% (active)
4,O=[N+]([O-])c1cnc(Sc2cncc[n+]2[O-])s1,99% (active)
5,O=C(C1=Cc2ccccc2OC1)N1CCN(c2cccc(Cl)c2)CC1,97% (active)
6,O=C1C=CC(=O)c2cc(Sc3ccccc3)c(=O)ccc21,98% (active)
7,O=C(O)CCCCCCC(=O)CCl,78% (active)
8,CC(=O)NC1=C(Sc2ccc(C)cc2)C(=O)c2ccccc2C1=O,98% (active)
9,Cc1cc(O)c(C=NC(=S)C(N)=S)c(=O)o1,49%
10,Cc1cc(C)c(Cc2cc(C(C)(C)C)cc(C)c2O)cc1Cc1cc(C(C)(C)C)cc(C)c1O,26%
11,O=C(O)CCC/C(=N\Nc1ccccc1)C(=O)O,98% (active)
12,Cc1cc(Oc2nc(Cl)nc(C(Cl)(Cl)Cl)c2Cl)cc(C)c1N(C)C (tested in a mixture with another compound),30%
13,CC(NCCO)c1ccc2ccccc2c1 (stereo not given),-1%
14,[O-][n+]1ccc(Br)c(/C=C/c2ccccc2)c1,9%
15,O=C(NCCNCCNCCNC(=O)c1cc(-c2ccccc2)nc2ccccc12)c1cc(-c2ccccc2)nc2ccccc12,86% (active)
16,CC(C)C(Sc1nc(-c2ccccc2)c(-c2ccccc2)[nH]1)C(=O)NN (stereo not given),98% (active)
17,O=C(CNc1cccc(Cl)c1)Nn1c(-c2ccccc2)nc2ccccc2c1=O,87% (active)
18,O=C(COc1ccc(Cl)c(Cl)c1)Nc1ccc[n+](Cc2ccc(Cl)c(Cl)c2)c1,99% (active)
19,CCOC(=O)c1cnccc1CC1(C#N)c2ccccc2C=CN1C(=O)c1ccccc1 (stereo not given),71% (active)
20,O=C1C(N2CCOCC2)=C(Cl)C(=O)c2ncccc21,97% (active)
